Inconclusive results are not listed. A number with no mark means an inactive call. The call rests on the fitted dose curve; in most records, active means well fitted inhibition curve with a large enough effect; inconclusive means small, poorly fitted or top-dose-only effect; inactive means flat fitted curve, though single readings scatter.
Target: Calcium and integrin-binding protein 1 (Homo sapiens) (UniProt Q99828)
Test: Primary qHTS for Identification of Calcium Integrin Binding Protein 1 (CIB1) Competitor (AID 1508620);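 further: GST tagged CIB1 binding a fluorescein labelled alphaIIb integrin peptide tracer; top concentration of the series differs between compounds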
Details: CIB1-GST / FITC-alphaIIb peptide fluorescence polarization; series mostly up to 114 µM; activity change, negative = inhibition: at the top concentration
Description: Assay Provider: Ulhas P. Naik, PhD Sidney Kimmel Medical College Thomas Jefferson University, Philadelphia, PA Primary function of platelets is to maintain hemostasis. At the site of vascular injury, platelets adhere to adhesive proteins such as collagen and von Willebrand factor. Adherent platelets are activated and generate soluble platelet agonists such as thrombin, ADP and thromboxane A2. Following exposure of circulating platelets to these agonists, results in platelet shape change, granule secretion and activation of platelet integrin alphaIIb-beta3. Ligand binding to activated integrin alphaIIb-beta3 triggers outside-in signaling, leading to platelet aggregation, stabilization of platelet plug, and clot retraction. Upon atherosclerotic plaque rupture also causes platelet plug formation, which underlies a number of cardiovascular diseases such as myocardial infraction and stroke. A number of anti-platelet drugs such as aspirin, clopidogrel, prasugrel, vorapaxar, and eptifibatide are currently available to prevent the thrombotic complications. However, these anti-platelet agents have several limitations including inherent variability in individual responses, developing resistance, and serious bleeding side effects. For these reasons they are not suitable for long-term protection. Based on the experiences with current anti-platelet drugs, it appears that the most useful therapeutic approach is to intersect the secondary responses such as integrin outside-in signaling or recruitment of platelets by TxA2 and secreted ADP. Compounds, which can largely preserve the primary hemostatic function of platelets but inhibit secondary response will be most desired therapeutic agents for treatment of cardiovascular disease. CIB1 is a calcium integrin binding protein, which specifically interact with the alphaIIb subunit of integrin alphaIIb-beta3. Binding of CIB1 to alphaIIb regulates the outside-in signaling in platelets, which is needed for thrombus stabilization and thrombus growth. […] Therefore, we propose that discovery of a small molecule that can prevent the association of CIB1 and alphaIIb-beta3 will be a potential anti-platelet agent that can block the thrombus formation without undue effect on hemostasis. Reference: [1] Naik MU, Nigam A, Manrai P, et al. CIB1 deficiency results in impaired thrombosis: the potential role of CIB1 in outside-in signaling through integrin alpha IIb beta 3. J Thromb Haemost.
PROTOCOL TABLES SEQUENCE No. (1, 2, 3, etc.); […] (e.g., Cells, Incubation, Reagent, etc.); VALUE and DESCRIPTION. 1; Reagent; 3 uL; Protein or buffer (4/3x) 2; Compound; 46 nL; Control inhibitor / compound library 3; Time; 15 min; Room temperature incubation 4; Reagent; 1 uL; Fluorescent labeled peptide (4x) 5; Time; 1000 rpm; Centrifuge 6; Time; 15 min; Room temperature incubation 7; Detection; Ex 480/ Em 540; ViewLux Fluorescence Read NOTES (numbers refer to sequence above) 1; Protein Mixture: C1B1-GST (final concentrations of 1 uM). […] 3; Room temperature incubation. 4; Fluorescent Labeled Peptide: FITC-aIIb (final concentration of 100 nM). Sequence of alphaIIb peptide: Acetyl-[…]-FITC (purity is 95.83%). 5; Centrifuge 1000 rpm (164 g) for 15 seconds. 6; Room temperature incubation. 7; ViewLux Fluorescent Polization Read: excitation = 480(20) / emission = 540(25) S and P; FITC Dichroic mirror.
On the % scale 0 is the no-effect control and ±100 the full control effect.

Sequence of Calcium and integrin-binding protein 1 (Homo sapiens) (Q99828 whole entry, looked up): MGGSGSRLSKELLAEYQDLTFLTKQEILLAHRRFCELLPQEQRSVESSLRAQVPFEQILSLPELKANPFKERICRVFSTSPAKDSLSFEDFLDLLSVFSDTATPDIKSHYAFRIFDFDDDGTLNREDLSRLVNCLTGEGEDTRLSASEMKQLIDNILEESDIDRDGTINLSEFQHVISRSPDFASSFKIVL

Structure (SMILES)	activity change, negative = inhibition
CC(=O)OC[C@H]1O[C@@](COC(C)=O)(O[C@H]2O[C@H](COC(C)=O)[C@@H](OC(C)=O)[C@H](OC(C)=O)[C@H]2OC(C)=O)[C@@H](OC(C)=O)[C@@H]1OC(C)=O	2.81%
Cc1cccc(C)c1NC(=O)CC12CCCN1CCC2	4.89%
CCN(CC)CCOC(=O)C(c1ccccc1)c1ccccc1	0.617%
CC(=O)Oc1cccc(C)c1	1.27%
Cc1cccc(C(=O)O)c1O	2.73%
C[C@@H](N)C(=O)O	-6.8%
CCCOC(=O)c1ccc(N)cc1	-1.44%
CC1(C)S[C@@H]2[C@H](N=CN3CCCCCC3)C(=O)N2[C@H]1C(=O)O	-0.327%
CC(=O)Nc1cccc(O)c1	-4.28%
CC(C)NC[C@@H](O)COc1ccc(CC(N)=O)cc1	2.3%
C1CCN2C[C@@H]3C[C@@H](CN4CCCC[C@@H]34)[C@H]2C1	-3.9%
NC(=O)N[C@@H](CCC(=O)O)C(=O)O	6.46%
O=C(O)c1ccc(OCCCOc2ccc(C(=O)O)cc2)cc1	-3.65%
CC(C)CCCC(C)CCCC(C)CCCCC(C)CCCC(C)CCCC(C)C (stereo not given)	2.93%
COc1ccccc1OCC(O)CO (stereo not given)	1.73%
NC(N)=NS(=O)(=O)c1ccc(N)cc1	5.59%
NC(=O)c1ccc([N+](=O)[O-])cc1Cl	6.42%
CC1CCN(CCCC(=O)c2ccc(F)cc2)CC1	-3.69%
CN(C(=O)c1c(O)c2ccccc2n(C)c1=O)c1ccccc1	2.35%
C[C@H]1COc2c(C3(N)CC3)c(F)cc3c(=O)c(C(=O)O)cn1c23	-0.402%

Structure (SMILES)	activity change, negative = inhibition
O=C(O)/C=C/c1ccc(Cn2ccnc2)cc1	2.3%
CC(=O)N[C@@H](Cc1ccc(O)cc1)C(=O)O	4.77%
C/C=C/C(=O)N(CC)c1ccccc1C	-3.13%
C[C@@H]1CCC[C@H](C)N1	5.39%
NS(=O)(=O)c1cc(-c2nn[nH]n2)c(NCc2cccs2)cc1Cl	0.556%
CC1(C)S[C@@H]2[C@H](NC(=O)C(C(=O)O)c3ccccc3)C(=O)N2[C@H]1C(=O)O (stereo not given in full)	2.16%
c1ccc2[nH]ccc2c1	0.127%
CC(=O)SC[C@@H](Cc1ccccc1)C(=O)NCC(=O)OCc1ccccc1	2.75%
Cc1c(C)c2c(c(C)c1OC(=O)c1cccnc1)CC[C@@](C)(CCC[C@H](C)CCC[C@H](C)CCCC(C)C)O2	-0.329%
CCCNC(C)(C)COC(=O)c1ccccc1	0.784%
CC(=O)NS(=O)(=O)c1ccc(N)cc1	-2.01%
CCN(CC)CCc1nc(-c2ccccc2)no1	3.73%
OC[C@@H](O)[C@@H](O)[C@H](O)[C@H](O)CO	2.39%
O=C(NCN1CCOCC1)c1cnccn1	1.51%
CC[C@]12CCCN3CCc4c(n(c5ccccc45)[C@@](O)(C(=O)OC)C1)[C@@H]32	2.93%
CNc1c2c(nn1C)CCCC2	7.58%
CCCCCCCCCCCCCCCCN	8.14%
CCOC(N)=O	1.27%
CC[N+](CC)(CC(=O)Nc1c(C)cccc1C)Cc1ccccc1	2.9%
FC(F)(F)C(Cl)Br (stereo not given)	2.52%

Source: PubChem BioAssay (NCATS)
